The values below come from PubChem BioAssay (NCATS).

Assay [1] in a line: qHTS Assay for Identifying Gametocytocidal Compounds (AID 743244).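 For max response: % is set by controls: 0 for no effect and ±100 for the full control effect; actives lower the fluorescent signal which means gametocytes are killed.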 Note: potency is the fitted concentration of half-maximal effect. To be noted: P. falciparum 3D7 stage III-V gametocytes, alamarBlue, 72 h; max response: stronger effect = lower value. A digest of the protocol:
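Late gametocytes (III–V), P. falciparum 3D7; 72 h drug, then 24 h alamarBlue; resazurin reduction read by fluorescence.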
A general note: qHTS replaces the single test concentration by a dilution series.

The nature of assay [2]: qHTS assay to identify small molecule inhibitors of chordoma cells - UCH-1 (AID 1259355). Note: nearly all actives have a fitted effect of over 55% in size. Note: potency is the fitted concentration of half-maximal effect. A digest of the protocol: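 Seed 800 cells per well; incubate overnight at 37 C, 5% CO2. Add test compounds (15 concentrations), then the auranofin–topoisomerase-agent combination. Incubate 48hr, add CellTiter-Glo, wait 30min, read luminescence.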
Assay [3] in a line: qHTS assay to identify small molecule inhibitors of chordoma cells - UCH-2 (AID 1259356). Note: potency is the fitted concentration of half-maximal effect.
Assay [4] in a line: NS1 protein of Zika virus - qHTS assay to identify small molecule inhibitors in human HEK 293 cells (AID 1347053).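 Note: plate controls were infected untreated cells for no effect and uninfected cells for full effect; nearly all actives have a fitted effect of over 55% in size.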 A digest of the protocol: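 HEK 293 cells pretreated with compound for 1 h, then infected with ZIKV MR766 (MOI 0.5) for 24 h at 37 C. NS1 detected by TR-FRET with two anti-NS1 antibodies; normalized to uninfected (0%) and infected (100%) wells.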
Assay [5] in a line: qHTS assay for cell viability of HEK293 cells (AID 743288). For max response: % is set by controls: 0 for no effect and ±100 for the full control effect. Note: nearly all actives have a fitted effect of over 50% in size. Note: potency is the fitted concentration of half-maximal effect. To be noted: ATP luminescence (CellTiter-Glo), 18 h; max response: stronger effect = lower value. In a few lines: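 Parental HEK293 cells were seeded at 2,000 cells/well, rested at least 5 h at 37 C, then exposed to compounds in DMSO for 18 h at 37 C. Viability was read as ATP-dependent luciferase luminescence after 30 min at room temperature.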

Assay [6] is described as follows: qHTS assay for cell viability of the p53RE-bla HCT-116 cell line (AID 743292). Note: % is set by controls: 0 for no effect and ±100 for the full control effect; nearly all actives have a fitted effect of over 55% in size. A digest of the protocol: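 CellSensor p53RE-bla HCT-116 cells (4,000/well) pre-incubated 5 h at 37 C, then exposed to compounds in DMSO for 16 h at 37 C. Viability read as ATP content by CellTiter-Glo luminescence after 30 min at room temperature.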
A short description of assay [7]: P-glycoprotein substrates identified in KB-8-5-11 adenocarcinoma cell line, qHTS therapeutic library screen (AID 1346987). Note: % is set by controls: 0 for no effect and ±100 for the full control effect; nearly all actives have a fitted effect of over 65% in size. To be noted: outcome: dose series up to 44.5 µM unless noted. A digest of the protocol:
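KB-8-5-11, a colchicine-selected P-gp-overexpressing KB-3-1 subline, was grown without colchicine for the assay. Cells were seeded at 500 cells/well, dosed in concentration-response and incubated 72 h at 37 degree C, 5% CO2. Viability was read by CellTiter-Glo luminescence.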

Assay [8] in a line: qHTS profiling of the MIPE4 collection as inhibitors of Plasmodium falciparum (3D7) proliferation (AID 743344; call rule not given here;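 note: scaled between DMSO vehicle wells and 0.29 µM artemisinin as full inhibition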). The settings on record: P. falciparum 3D7 in erythrocytes, SYBR Green DNA fluorescence, 72 h; at 28.5 µM (top of the series). In a few lines: (§1)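 Erythrocytes infected with P. falciparum (0.3% parasitemia, 2.5% hematocrit) incubated with compounds 72 h at 37 C, 5% CO2. Lysis with saponin/Triton buffer containing SYBR Green I, overnight at room temperature in the dark; DNA fluorescence (485/535 nm) normalised to 0.29 uM artemisinin and DMSO.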

A short description of assay [9]: qHTS profiling of the MIPE4 collection as inhibitors of Plasmodium falciparum (DD2) proliferation (AID 743345; call rule not given here). To be noted: P. falciparum Dd2 in erythrocytes, SYBR Green DNA, 72 h; at 28.5 µM (top of the series). In a few lines: as §1
A short description of assay [10]: qHTS profiling of the MIPE4 collection as inhibitors of Plasmodium falciparum (DD2) proliferation (Rep 2) (AID 743346; call rule not given here). The settings on record: P. falciparum Dd2 in erythrocytes, SYBR Green DNA, 72 h; at 28.5 µM (top of the series). In a few lines: as §1
The nature of assay [11]: qHTS profiling of the MIPE4 collection as inhibitors of Plasmodium falciparum (HB3) proliferation (AID 743347; call rule not given here;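 note: plate controls were DMSO vehicle wells for no effect and artemisinin wells for full effect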). The settings on record: P. falciparum HB3 in erythrocytes, SYBR Green DNA, 72 h; at 28.5 µM (top of the series). A digest of the protocol:
as §1

Several values for one entry are separate records, joined by “and”; a condition that tells them apart may be missing. Equal values may be shown once. Inconclusive results are not listed. Activity calls are given as the source filed them. Unless noted, calls come from the whole dose curve; as a rule, active = well fitted curve in the direction sought with a large enough effect; inconclusive = small, poorly fitted or top-dose-only effect, or another doubt; inactive = no such curve, though single readings can be large; an effect the other way counts as inactive or inconclusive.

In the case of `COc1ccc2nc(NC(=O)Nc3ccccc3)sc2c1`, the max response in [1] was -0.997% (inactive). Also, the Potency entry in assay [2] and in assay [3] was “inactive” throughout. For the same compound, in assay [4], the outcome was inactive.
Turning to `O=C(O)/C=C/c1ccccc1`, in assay [1], the max response is 0.36% (inactive). Besides, the Potency entry in assay [2] and in [3] was “inactive” throughout.
For `O=P(O)(O)O`, the max response is -3.37% (inactive) in assay [1] and -7.47% (inactive) in [5]. Further, the compound was called inactive in assay [6]. The Potency result in assay [2], in assay [3] and in assay [7] was “inactive” each time.
In the case of `O=C1c2ccccc2C(=O)c2c1ccc(O)c2O`, in [1], the max response was 2.07% (inactive). Also, the Potency entry in assay [2] and in assay [3] was “inactive” throughout. The compound was called inactive in [4].
On to `C[C@@H]1NC(=O)[C@@H](N)CNC(=O)[C@H](C2CCNC(N)=N2)NC(=O)/C(=C/NC(N)=O)NC(=O)[C@H](CNC(=O)C[C@@H](N)CCCN)NC1=O` (stereo partly drawn), for which the max response in [1] was 0.778% (inactive) and -5.05% (inactive). Further, the Potency result in [2] and in [3] was “inactive” throughout.
As to `CC(C)=CCC/C(C)=C/CC/C(C)=C/CC/C(C)=C/CC1=C(C)C(=O)c2ccccc2C1=O`, in assay [1], the Potency is 7940 nM (active). The Potency result in assay [2] and in assay [3] was “inactive” in each case.
On to `CC[C@H]1OC(=O)[C@H](C)[C@@H](O[C@H]2C[C@@](C)(OC)[C@@H](O)[C@H](C)O2)[C@H](C)[C@@H](O[C@@H]2O[C@H](C)C[C@H](N(C)C)[C@H]2O)[C@](C)(O)C[C@@H](C)CN(C)[C@H](C)[C@@H](O)[C@]1(C)O`, for which, in assay [5], the max response was -7.47% (inactive). In addition, the result in assay [6] was inactive. Besides, the Potency result in [2], in assay [3] and in [7] was “inactive” throughout.
With `C=C[C@]1(C)C[C@@H](OC(=O)CSCCN(CC)CC)[C@]2(C)[C@H](C)CC[C@]3(CCC(=O)[C@H]32)[C@@H](C)[C@@H]1O`, the max response in [1] was -4.45% (inactive). For the same compound, the Potency entry in assay [2] and in assay [3] was “inactive” throughout.
Take `O=C(O)CCC(=O)c1ccc(-c2ccccc2)cc1`: in assay [1], the max response is 1.84% (inactive). The Potency result in assay [2] and in assay [3] was “inactive” in each case. The call in [4] was inactive.
Take `CC(C)(C)c1ccc2c(S(=O)(=O)O)c(C(C)(C)C)ccc2c1`: the max response in assay [1] is 10.3% (inactive) and 35.8% (inactive). In addition, the Potency result in [2] and in [3] was “inactive” throughout.
`C#C[C@]1(O)CC[C@H]2[C@@H]3CCC4=C(CCC(=O)C4)[C@H]3CC[C@@]21C`: the max response in assay [1] was 12.4% (inactive). The Potency result in [2] and in [3] was “inactive” throughout.
Take `CC(C)Cc1ccc([C@@H](C)C(=O)NS(C)(=O)=O)cc1`: the max response in [1] was 17.9% (inactive). For the same compound, the Potency entry in assay [2] and in assay [3] was “inactive” in each case.
As to `NCCN`, the max response in assay [1] is 20.9% (inactive); in [5] it was -4.96% (inactive). The outcome in [6] was inactive. Besides, the Potency result in assay [2], in assay [3] and in assay [7] was “inactive” each time.
For `COC(=O)c1ccccc1O`, the max response is 3.79% (inactive) in assay [1]; -4.62% (inactive) and -2.27% (inactive) in assay [5]. In assay [6], the result was inactive. For the same compound, the Potency result in [2], in assay [3] and in assay [7] was “inactive” each time.
Compound `O=C(O)[C@H]1C(=CCO)O[C@H]2CC(=O)N12` registered a parasite growth, % of DMSO control in [8] of 93.2%. In addition, the parasite growth remaining, % of DMSO control (lower = more inhibition) in [9] turned out to be 103%. In addition, the parasite growth, % of control (lower = inhibition) in assay [10] was determined as 115%. Besides, the growth, % of control in [11] turned out to be 93.1%. The Potency entry in [2], in assay [3] and in assay [7] was “inactive” each time.
With `CC(C)[C@@H](N)C(=O)O`, in assay [1], the max response was 7.16% (inactive). The Potency entry in [2] and in assay [3] was “inactive” each time.
On to `CC(C)(C)c1ccc(CN2CCN(C(c3ccccc3)c3ccc(Cl)cc3)CC2)cc1` (stereo not drawn), for which the max response in assay [1] was -2.06% (inactive). For the same compound, the Potency entry in assay [2] and in assay [3] was “inactive” in each case.
Consider `O=c1n(CC2CO2)c(=O)n(CC2CO2)c(=O)n1CC1CO1` (stereo not drawn), for which the max response in [1] is 6.57% (inactive); in assay [5] it was -25.2% (inactive) and -21.7% (inactive). Moreover, the result in assay [6] was inactive. Moreover, the Potency entry in [2] and in [3] was “inactive” each time.
With `O=C(O)[C@@H]1C[C@H](CP(=O)(O)O)CCN1`, the max response in assay [1] was 11.7% (inactive). Also, the Potency result in assay [2] and in assay [3] was “inactive” each time.
Turning to `CCCCC(CC)COS(=O)(=O)O` (stereo not drawn), the max response in assay [1] is -3.23% (inactive); in [5], 8.79% (inactive). Further, in assay [6], the outcome was inactive. The Potency result in assay [2] and in assay [3] was “inactive” each time.
Consider `CC(C)C[C@H](NC(=O)[C@@H](Cc1c[nH]c2ccccc12)NC(=O)[C@H](Cc1ccc(O)cc1)NC(=O)[C@H](CO)NC(=O)[C@H](Cc1c[nH]c2ccccc12)NC(=O)[C@H](Cc1cnc[nH]1)NC(=O)[C@@H]1CCC(=O)N1)C(=O)N[C@@H](CCCN=C(N)N)C(=O)N1CCC[C@@H]1C(=O)NCC(N)=O`, for which, in [1], the max response was -1.22% (inactive). Moreover, the Potency result in assay [2] and in assay [3] was “inactive” in each case.
As to `CCOc1ccc(NC(=S)Nc2ccc(OCC)cc2)cc1`, the max response in assay [1] is 1.34% (inactive). Further, the Potency result in assay [2] and in assay [3] was “inactive” in each case.
For the compound `Cn1c(=O)c2c(ncn2CCOC(=O)C(C)(C)Oc2ccc(Cl)cc2)n(C)c1=O`, in assay [1], the max response is 17.7% (inactive). Besides, the Potency result in assay [2] and in [3] was “inactive” each time.
For `Cc1ncc(COP(=O)(O)O)c(CN)c1O`, the max response in [1] is -10.8% (inactive). In addition, the Potency entry in assay [2] and in assay [3] was “inactive” each time.
`C[C@H]1O[C@@H](O[C@H]2[C@@H](O)C[C@H](O[C@H]3[C@@H](O)C[C@H](O[C@H]4CC[C@@]5(C)[C@H](CC[C@@H]6[C@@H]5C[C@@H](O)[C@]5(C)[C@@H](C7=CC(=O)OC7)CC[C@]65O)C4)O[C@@H]3C)O[C@@H]2C)C[C@H](O)[C@@H]1O`: in assay [1], the max response is -13.6% (inactive). Moreover, the Potency in assay [5] was 126 nM (active) and 50.1 nM (active); in assay [2], 355 nM (active); in assay [3] it was 116 nM (active).
